For part of these data: Measured potencies and affinities stand elsewhere. Calls of active or inactive are those of the source. Unless noted, no rule for the calls is given here.
Columns and labels:
[1] = antimalarial activity against Dd2 strain (AID 2302;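 active = growth inhibition above 50% at the single 2 µM test dose, taken to imply half-maximal potency below 2 µM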;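 also: 0% = DMSO untreated growth and 100% = chloroquine plus artemisinin killed control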); settings: P. falciparum Dd2 in RBCs, LDH growth readout, 72 h; at 2 µM; active compounds read high
[2] = HepG2 cytotoxicity, primary screen, cytotoxicity control for P. falciparum antimalarial project, cell-based, ATP luminescence (AID 2303;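 active = inhibition above 50%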;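 also: 0% = DMSO wells and 100% = digitonin-killed cells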); settings: HepG2 viability, 24-48 h, at 10 µM, active compounds read high
[3] = molecular target: L-lactate dehydrogenase (Plasmodium falciparum (isolate CDC / Honduras)) (UniProt Q27743); experiment: PfLDH activity inhibition – cell lysate, 3D7 strain, counter-screen for P. falciparum growth inhibition project (AID 2304);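 also: 0% = vehicle and 100% = reference inhibitor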; settings: P. falciparum 3D7 crude extract, LDH APAD/NBT absorbance; at 2 µM; active compounds read high
[4] = inhibition of 3D7 malaria parasite growth – strain 3D7 (AID 2306);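 also: 0% = DMSO wells and 100% = chloroquine plus artemisinin control wells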; settings: P. falciparum 3D7 erythrocytic growth, LDH absorbance, 72 h; at 2 µM; active compounds read high
[5] = molecular target: Calcium-dependent protein kinase 1 (Plasmodium falciparum (isolate 3D7)) (UniProt P62344); experiment: PfCDPK1 kinase inhibitors, biochemical, TCAMS library (AID 1159585; cut-off not given, nearly all actives have IC50 up to about 0.98 µM;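 also: inhibitors leave more ATP so luminescence rises with inhibition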); settings: recombinant PfCDPK1, Kinase-Glo ATP depletion luminescence
[6] = molecular target: Plasmodium falciparum protein kinase 6 (PK6, PF3D7_1337100) (UniProt Q8IDW1); experiment: PfPK6 kinase inhibitors, biochemical, TCAMS library (AID 1159586); settings: recombinant PfPK6, Kinase-Glo ATP depletion luminescence
[7] = molecular target: Protein kinase 7 (PK7), Plasmodium falciparum 3D7 (PF3D7_0213400) (UniProt Q7YTF7); experiment: inhibition of Plasmodium PK7 catalytic activity – biochemical, TCAMS antimalarial set, Kinase-Glo luminescence (AID 1159587); settings: recombinant PfPK7, Kinase-Glo ATP depletion luminescence
[8] = molecular target: Calcium-dependent protein kinase 4 (Plasmodium falciparum (isolate 3D7)) (UniProt Q8IBS5); experiment: PfCDPK4 kinase inhibitors, biochemical, TCAMS library (AID 1159588; cut-off not given, nearly all actives have IC50 up to about 0.91 µM); settings: recombinant PfCDPK4, Kinase-Glo ATP depletion luminescence
Calcium-dependent protein kinase 4 (Plasmodium falciparum (isolate 3D7)), sequence (Q8IBS5 whole entry, looked up): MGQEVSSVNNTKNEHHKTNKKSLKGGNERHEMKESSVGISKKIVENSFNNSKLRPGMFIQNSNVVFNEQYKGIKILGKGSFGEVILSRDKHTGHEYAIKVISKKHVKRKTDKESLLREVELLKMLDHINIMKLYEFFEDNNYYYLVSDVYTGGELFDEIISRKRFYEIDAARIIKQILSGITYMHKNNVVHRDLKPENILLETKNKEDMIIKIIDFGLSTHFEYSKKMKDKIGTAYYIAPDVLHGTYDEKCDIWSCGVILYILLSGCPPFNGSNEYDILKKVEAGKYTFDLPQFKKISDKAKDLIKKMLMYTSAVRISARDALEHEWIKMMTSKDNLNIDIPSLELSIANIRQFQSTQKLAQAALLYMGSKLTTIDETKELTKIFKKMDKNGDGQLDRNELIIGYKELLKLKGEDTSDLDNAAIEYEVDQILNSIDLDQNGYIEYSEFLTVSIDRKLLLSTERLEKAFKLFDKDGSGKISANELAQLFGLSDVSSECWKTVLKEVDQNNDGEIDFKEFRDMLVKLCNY

L-lactate dehydrogenase (Plasmodium falciparum (isolate CDC / Honduras)), sequence (Q27743 whole entry, looked up): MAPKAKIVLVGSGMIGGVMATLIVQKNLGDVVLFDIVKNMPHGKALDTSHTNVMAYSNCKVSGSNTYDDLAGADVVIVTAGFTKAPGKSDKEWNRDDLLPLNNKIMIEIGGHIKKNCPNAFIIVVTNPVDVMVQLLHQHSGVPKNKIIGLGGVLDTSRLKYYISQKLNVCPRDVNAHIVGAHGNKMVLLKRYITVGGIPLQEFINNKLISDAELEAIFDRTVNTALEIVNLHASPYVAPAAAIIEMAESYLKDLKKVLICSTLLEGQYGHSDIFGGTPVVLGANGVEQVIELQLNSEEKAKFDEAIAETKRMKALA
Protein kinase 7 (PK7), Plasmodium falciparum 3D7 (PF3D7_0213400), sequence (Q7YTF7 1-343): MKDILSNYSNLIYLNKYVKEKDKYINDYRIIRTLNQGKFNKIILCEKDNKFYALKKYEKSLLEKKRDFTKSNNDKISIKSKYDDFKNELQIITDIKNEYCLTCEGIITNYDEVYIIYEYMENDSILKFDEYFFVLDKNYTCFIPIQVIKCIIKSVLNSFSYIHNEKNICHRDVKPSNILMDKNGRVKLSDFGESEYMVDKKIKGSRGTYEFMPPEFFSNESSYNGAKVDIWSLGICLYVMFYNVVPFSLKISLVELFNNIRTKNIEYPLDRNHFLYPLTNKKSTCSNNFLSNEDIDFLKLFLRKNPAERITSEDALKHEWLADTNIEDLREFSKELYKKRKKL
Plasmodium falciparum protein kinase 6 (PK6, PF3D7_1337100), sequence (Q8IDW1 1-305): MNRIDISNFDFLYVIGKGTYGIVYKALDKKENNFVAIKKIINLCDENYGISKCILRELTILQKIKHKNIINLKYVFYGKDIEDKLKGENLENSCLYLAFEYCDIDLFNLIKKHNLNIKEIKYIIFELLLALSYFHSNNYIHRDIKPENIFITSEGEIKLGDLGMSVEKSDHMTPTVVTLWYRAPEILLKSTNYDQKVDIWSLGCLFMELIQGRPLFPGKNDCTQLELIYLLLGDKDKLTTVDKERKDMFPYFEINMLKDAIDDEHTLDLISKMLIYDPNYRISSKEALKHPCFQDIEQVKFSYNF
Calcium-dependent protein kinase 1 (Plasmodium falciparum (isolate 3D7)), sequence (P62344 whole entry, looked up): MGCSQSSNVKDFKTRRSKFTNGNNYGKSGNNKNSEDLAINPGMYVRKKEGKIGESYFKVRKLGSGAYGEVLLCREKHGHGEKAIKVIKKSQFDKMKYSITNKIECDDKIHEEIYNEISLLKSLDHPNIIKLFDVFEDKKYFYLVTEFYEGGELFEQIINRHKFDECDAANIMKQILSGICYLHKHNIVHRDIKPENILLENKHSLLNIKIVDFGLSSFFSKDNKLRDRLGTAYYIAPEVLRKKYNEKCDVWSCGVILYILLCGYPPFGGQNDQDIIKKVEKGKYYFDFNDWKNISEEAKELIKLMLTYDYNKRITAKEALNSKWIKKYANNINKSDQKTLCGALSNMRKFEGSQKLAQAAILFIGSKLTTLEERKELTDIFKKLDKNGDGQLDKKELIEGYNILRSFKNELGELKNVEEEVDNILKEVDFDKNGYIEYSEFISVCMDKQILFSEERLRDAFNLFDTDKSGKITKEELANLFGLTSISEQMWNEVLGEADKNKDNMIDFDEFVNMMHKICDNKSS

CCN(CC)CCCNCc1ccc(-c2ccc(C(F)(F)F)cc2)cc1
active: inhibition [2] 53% | growth inhibition [4] 95%
inactive: growth inhibition [1] 35% | inhibition [3] -4% | outcome [5] | outcome [6] | outcome [7] | outcome [8]

O=C(NCc1ccccc1)c1ncn(CCCN2CCC(N3CCCC3)CC2)c1-c1ccc(Cl)c(Cl)c1
active: growth inhibition [4] 89%
inactive: growth inhibition [1] 36% | inhibition [2] 8% | inhibition [3] 3% | outcome [5] | outcome [6] | outcome [7] | outcome [8]

Cc1cc(C)cc(Oc2c(C(F)(F)F)oc3c(CN4CC(C)OC(C)C4)c(O)ccc3c2=O)c1 (configuration not stated)
active: growth inhibition [1] 54% | growth inhibition [4] 89%
inactive: inhibition [2] 5% | inhibition [3] 1% | outcome [5] | outcome [6] | outcome [7] | outcome [8]

COCCOc1nc(N)nc2ncc(Cc3cc(OC)ccc3OC)c(C)c12
active: inhibition [2] 61% | growth inhibition [4] 96%
inactive: growth inhibition [1] 0% | inhibition [3] -5% | outcome [5] | outcome [6] | outcome [7] | outcome [8]

COc1ccc(C(=O)NCc2ccc(N)nc2C)cc1Nc1ncc(-c2cccc(N(C)C)c2)cn1
inactive: inhibition [2] 9% | inhibition [3] -1% | outcome [5] | outcome [6] | outcome [7] | outcome [8]
active: growth inhibition [1] 68% | growth inhibition [4] 89%

O=C(Nc1ccc2c(c1)CN(Cc1ccc(N3CCCC3)o1)CCC2)c1ccoc1
active: growth inhibition [1] 76% | growth inhibition [4] 89%
inactive: inhibition [2] 4% | inhibition [3] -3% | outcome [5] | outcome [6] | outcome [7] | outcome [8]

CCNc1cc(C)nc(Nc2ccc(NC(=O)c3ccccc3Br)cc2)n1
active: growth inhibition [1] 56% | growth inhibition [4] 100%
inactive: inhibition [2] 46% | inhibition [3] -3% | outcome [5] | outcome [6] | outcome [7] | outcome [8]

Cc1cc(NCc2ccccc2)nc2cc(O)ccc12
inactive: inhibition [2] -7% | inhibition [3] 6% | outcome [5] | outcome [6] | outcome [7] | outcome [8]
active: growth inhibition [1] 80% | growth inhibition [4] 98%

Cc1cc(NCCc2ccccc2)nc(/N=C(\N)Nc2ccc(Cl)cc2)n1
inactive: inhibition [2] 7% | inhibition [3] 4% | outcome [5] | outcome [6] | outcome [7] | outcome [8]
active: growth inhibition [1] 100% | growth inhibition [4] 102%

COc1cccc2[nH]c(NCCCNCc3cc(Br)cc(Br)c3)nc12
inactive: growth inhibition [1] 2% | inhibition [2] 5% | inhibition [3] -8% | outcome [5] | outcome [6] | outcome [7] | outcome [8]
active: growth inhibition [4] 88%

COc1ccc(C(=O)CCc2ccc(O)cc2)cc1
inactive: inhibition [2] -2% | inhibition [3] 4% | outcome [5] | outcome [6] | outcome [7] | outcome [8]
active: growth inhibition [1] 90% | growth inhibition [4] 96%

CCOc1cc(C(=O)Nc2ccccc2N2CCN(S(C)(=O)=O)CC2)cc(OCC)c1OCC
active: growth inhibition [1] 80% | growth inhibition [4] 91%
inactive: inhibition [2] -1% | inhibition [3] -2% | outcome [5] | outcome [6] | outcome [7] | outcome [8]

O=C(CNC1=NCCN1)Nc1ccc(NC(=O)Nc2ccc(NC(=O)CNC3=NCCN3)cc2)cc1
inactive: inhibition [2] -5% | inhibition [3] -2% | outcome [5] | outcome [6] | outcome [7] | outcome [8]
active: growth inhibition [1] 75% | growth inhibition [4] 90%

COc1ccc(CNc2nccc3ccc(-c4ccc(N)nc4)cc23)cc1
inactive: growth inhibition [1] 49% | inhibition [2] 7% | inhibition [3] 2% | outcome [5] | outcome [6] | outcome [7] | outcome [8]
active: growth inhibition [4] 93%

CC1(C)N=C(N)N=C(N)N1OCc1cc2ccccc2cc1CON1C(N)=NC(N)=NC1(C)C
active: growth inhibition [1] 51% | growth inhibition [4] 92%
inactive: inhibition [2] 0% | inhibition [3] -5% | outcome [5] | outcome [6] | outcome [7] | outcome [8]

Cc1ccc(NC(=O)NC2CCN(CCCCCNC(=O)/C=C/c3ccc(Cl)c(Cl)c3)CC2)cc1C
inactive: growth inhibition [1] 25% | inhibition [2] 36% | inhibition [3] -3% | outcome [5] | outcome [6] | outcome [7] | outcome [8]
active: growth inhibition [4] 101%

Cc1cccc2[nH]c(-c3cccc(-c4cccc(NC(=O)c5cnc[nH]5)c4)c3)nc12
active: growth inhibition [1] 91% | growth inhibition [4] 100%
inactive: inhibition [2] 2% | inhibition [3] 0% | outcome [5] | outcome [6] | outcome [7] | outcome [8]

COc1cccc2cc(C(=O)N[C@@H](CC(C)C)C(=O)NC3CC[C@@H](C)N(C(=O)Nc4ccncc4)CC3=O)oc12 (some centres not stated)
inactive: inhibition [2] 7% | inhibition [3] -7% | outcome [5] | outcome [6] | outcome [7] | outcome [8]
active: growth inhibition [1] 90% | growth inhibition [4] 95%

NC(=O)c1cc2nc(NC3CCC3)nc(Nc3cccc4[nH]ncc34)c2[nH]1
inactive: inhibition [2] 9% | inhibition [3] 4% | outcome [5] | outcome [6] | outcome [7] | outcome [8]
active: growth inhibition [1] 62% | growth inhibition [4] 100%

Cc1cc(NN=Cc2ccc(Cl)cc2)c2ccc(F)cc2n1
inactive: inhibition [2] 6% | inhibition [3] -2% | outcome [5] | outcome [6] | outcome [7] | outcome [8]
active: growth inhibition [1] 87% | growth inhibition [4] 100%

Clc1cccc(C=NNc2nc(Nc3ccccc3)nc(Nc3ccccc3)n2)c1
active: growth inhibition [4] 92%
inactive: growth inhibition [1] 15% | inhibition [2] -5% | inhibition [3] -4% | outcome [5] | outcome [6] | outcome [7] | outcome [8]

Cc1ccc(CNC(=O)[C@H](CCCN)Nc2nc(Nc3ccccc3)ncc2C)cc1
active: growth inhibition [4] 97%
inactive: growth inhibition [1] -4% | inhibition [2] -1% | inhibition [3] -2% | outcome [5] | outcome [6] | outcome [7] | outcome [8]

COCC(=O)N(Cc1ccccc1-c1cccc(CNCc2ccc3c(c2)OCO3)c1)C1CCN(Cc2ccccc2)CC1
active: growth inhibition [1] 72% | growth inhibition [4] 94%
inactive: inhibition [2] 33% | inhibition [3] -1% | outcome [5] | outcome [6] | outcome [7] | outcome [8]

O=C(NC1CCN(Cc2ccccc2)CC1)c1cccc(-c2nc3ccc(Cl)cc3[nH]2)c1
inactive: growth inhibition [1] -1% | inhibition [2] 6% | inhibition [3] -3% | outcome [5] | outcome [6] | outcome [7] | outcome [8]
active: growth inhibition [4] 98%

Cc1ccoc1C(=O)Nc1cccc(-c2cccc(-c3nc4ccc(C(F)(F)F)cc4[nH]3)c2)c1
inactive: growth inhibition [1] 37% | inhibition [2] 39% | inhibition [3] -6% | outcome [5] | outcome [6] | outcome [7] | outcome [8]
active: growth inhibition [4] 98%

CCCC(=O)Nc1ccc(OCCCN(Cc2ccccc2OC(F)(F)F)c2ccc(C#N)c(C(F)(F)F)c2)cc1
inactive: inhibition [2] 0% | inhibition [3] -2% | outcome [5] | outcome [6] | outcome [7] | outcome [8]
active: growth inhibition [1] 95% | growth inhibition [4] 94%

COC(=O)c1cccc(CNCc2ccc(-c3ccc(-c4nc5ccc(C(F)(F)F)cc5[nH]4)cc3)cc2)c1
active: growth inhibition [1] 98% | growth inhibition [4] 101%
inactive: inhibition [2] 22% | inhibition [3] 0% | outcome [5] | outcome [6] | outcome [7] | outcome [8]

c1ccc(-c2ccc(-c3nc4ccccc4[nH]3)cc2)cc1
active: growth inhibition [1] 83% | growth inhibition [4] 93%
inactive: inhibition [2] 10% | inhibition [3] -5% | outcome [5] | outcome [6] | outcome [7] | outcome [8]

N#Cc1cccc(CN2CCCN(c3ccc(NC(=O)c4cccs4)cc3)CC2)c1
inactive: inhibition [2] -2% | inhibition [3] -2% | outcome [5] | outcome [6] | outcome [7] | outcome [8]
active: growth inhibition [1] 95% | growth inhibition [4] 96%

COc1ccc(C(C(=O)NC2CCN(C[C@H](O)c3ccnc4ccc(OC)cc34)CC2)N2CCN(c3ccc(Cl)c(Cl)c3)CC2)cc1 (some centres not stated)
inactive: inhibition [2] 12% | inhibition [3] 2% | outcome [5] | outcome [6] | outcome [7] | outcome [8]
active: growth inhibition [1] 79% | growth inhibition [4] 101%

Oc1ccc2[nH]c(-c3cccs3)nc2c1CN1CCC(O)(c2ccccc2)CC1
inactive: inhibition [2] 10% | inhibition [3] -1% | outcome [5] | outcome [6] | outcome [7] | outcome [8]
active: growth inhibition [1] 69% | growth inhibition [4] 93%

CC(=O)Nc1nc(C(=O)Nc2ccc(-c3cccc(-c4nc5ccc(C(F)(F)F)cc5[nH]4)c3)cc2)cs1
inactive: inhibition [3] -2% | outcome [5] | outcome [6] | outcome [7] | outcome [8]
active: growth inhibition [1] 97% | inhibition [2] 79% | growth inhibition [4] 101%

CCC(Cc1cnc2nc(N)nc(N)c2n1)c1ccc(C(=O)O)cc1 (configuration not stated)
inactive: growth inhibition [1] -2% | inhibition [2] 15% | inhibition [3] -2% | outcome [5] | outcome [6] | outcome [7] | outcome [8]
active: growth inhibition [4] 93%

COc1ccc(C(=O)Nc2cc(Br)c3c(c2)CNCC3)cc1C(F)(F)F
active: growth inhibition [4] 90%
inactive: growth inhibition [1] 4% | inhibition [2] 13% | inhibition [3] 8% | outcome [5] | outcome [6] | outcome [7] | outcome [8]

C=CCNS(=O)(=O)c1ccc(NC(=O)C(C)Oc2ccc([N+](=O)[O-])cc2)cc1 (configuration not stated)
active: growth inhibition [1] 100% | growth inhibition [4] 101%
inactive: inhibition [2] 14% | inhibition [3] -3% | outcome [5] | outcome [6] | outcome [7] | outcome [8]

COC(=O)[C@@H](NC(=O)[C@H](Cc1ccc(OC)c(OC)c1)Nc1ccc(C#N)c2ccccc12)c1ccc(O)cc1
active: growth inhibition [1] 100% | growth inhibition [4] 101%
inactive: inhibition [2] 6% | inhibition [3] 5% | outcome [5] | outcome [6] | outcome [7] | outcome [8]

CCCCOC(=O)c1ccc(Nc2cc(C)nc3ccc(OC)cc23)cc1
active: growth inhibition [1] 96% | growth inhibition [4] 100%
inactive: inhibition [2] 4% | inhibition [3] -5% | outcome [5] | outcome [6] | outcome [7] | outcome [8]

CS(=O)(=O)c1cccc(-c2ccc3oc(C(N)=O)c(NC(=O)c4cccs4)c3c2)c1
inactive: inhibition [2] 11% | inhibition [3] -8% | outcome [5] | outcome [6] | outcome [7] | outcome [8]
active: growth inhibition [1] 77% | growth inhibition [4] 86%

COc1ccc2nccc([C@@H](O)CN3CCC(NCCOc4cccc(C(F)(F)F)c4)CC3)c2c1
inactive: inhibition [2] 16% | inhibition [3] 3% | outcome [5] | outcome [6] | outcome [7] | outcome [8]
active: growth inhibition [1] 74% | growth inhibition [4] 102%
